Laboratory results: PubChem BioAssay (NCI)
Compounds without any hit were thinned out: in the full panel of roughly 83,000, 20% have a hit.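 Growth was measured after 48 h exposure to one concentration of compound in 96-well plates. Values under 10 count as active.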 Values without a mark were called inactive. The source made the active and inactive calls.

What was measured:
Assay in all cases: NCI-60 one-dose screen, 48 h (100 = growth as untreated, 0 = no growth, -100 = all killed)
Details in all cases: 10 µM unless noted
HCT-15 colon = test system: HCT-15 colon
HT29 colon = test system: HT29 colon
SNB-75 CNS = test system: SNB-75 CNS
SNB-19 CNS = test system: SNB-19 CNS
U251 CNS = test system: U251 CNS
PC-3 prostate = test system: PC-3 prostate
SK-MEL-5 melanoma = test system: SK-MEL-5 melanoma
UACC-62 melanoma = test system: UACC-62 melanoma
SK-MEL-28 melanoma = test system: SK-MEL-28 melanoma
LOX IMVI melanoma = test system: LOX IMVI melanoma

CC(c1ccccc1)N1C(=O)C(C2SC(=S)N(C(C)c3ccccc3)C2=O)SC1=S (centres undefined)
growth (HCT-15 colon): 54.9%
growth (HT29 colon): 72.5%
growth (SNB-75 CNS): 89%
growth (SNB-19 CNS): 78.6%
growth (U251 CNS): 85%
growth (PC-3 prostate): 84.7%
growth (SK-MEL-5 melanoma): 99.3%
growth (UACC-62 melanoma): 77.7%
growth (SK-MEL-28 melanoma): 86.6%

CC1c2ccccc2N(S(=O)(=O)c2ccccc2)C1C (centres undefined)
growth (HCT-15 colon): 70.5%
growth (HT29 colon): 67.8%
growth (SNB-75 CNS): 86%
growth (SNB-19 CNS): 91.5%
growth (U251 CNS): 88%
growth (PC-3 prostate): 81.4%
growth (SK-MEL-5 melanoma): 89.2%
growth (UACC-62 melanoma): 71.6%
growth (SK-MEL-28 melanoma): 92.1%

CC(=O)NC1=C(C#N)C(c2ccccc2Cl)c2c(ccc3ccccc23)O1 (centres undefined)
growth (HCT-15 colon): 32%
growth (HT29 colon): 51.6%
growth (SNB-75 CNS): 30.1%
growth (SNB-19 CNS): 58.1%
growth (U251 CNS): 69.3%
growth (PC-3 prostate): 60.6%
growth (SK-MEL-5 melanoma): 56.7%
growth (UACC-62 melanoma): 36.6%
growth (SK-MEL-28 melanoma): 66.4%

O=C(O)c1cccc2c1Cc1cc([N+](=O)[O-])ccc1-2
growth (HCT-15 colon): 106%
growth (HT29 colon): 112%
growth (SNB-75 CNS): 83.5%
growth (SNB-19 CNS): 108%
growth (U251 CNS): 104%
growth (PC-3 prostate): 110%
growth (SK-MEL-5 melanoma): 105%
growth (UACC-62 melanoma): 102%
growth (SK-MEL-28 melanoma): 108%

COC(=O)[C@]12CC[C@@H](C(=O)/C=C/c3cccnc3)[C@@H]1[C@H]1CC[C@@H]3[C@@]4(C)C/C(=C/c5cccnc5)C(=O)C(C)(C)[C@@H]4CC[C@@]3(C)[C@]1(C)CC2
growth (HCT-15 colon): -46.2% (active)
growth (HT29 colon): -45.5% (active)
growth (SNB-75 CNS): -98.7% (active)
growth (SNB-19 CNS): -87.6% (active)
growth (U251 CNS): -87.9% (active)
growth (PC-3 prostate): -14.1% (active)
growth (SK-MEL-5 melanoma): -98.9% (active)
growth (UACC-62 melanoma): -67.9% (active)
growth (SK-MEL-28 melanoma): -96.3% (active)

CC(=O)c1c(C)[nH]c(-c2nc3ccc(N4CCN(C)CC4)cc3[nH]2)c1-c1ccc(N(C)C)cc1
growth (HCT-15 colon): 4.03% (active)
growth (HT29 colon): 9.08% (active)
growth (SNB-75 CNS): -9.22% (active)
growth (SNB-19 CNS): 42.4%
growth (U251 CNS): 51%
growth (PC-3 prostate): 42%
growth (SK-MEL-5 melanoma): 2.25% (active)
growth (UACC-62 melanoma): 21.1%
growth (SK-MEL-28 melanoma): 45.8%

C=C(C)[C@@H]1CC[C@]2(/C=N/Nc3ccncc3)CC[C@]3(C)[C@H](CC[C@@H]4[C@@]5(C)CCCNC(C)(C)[C@@H]5CC[C@]43C)[C@@H]12
growth (HCT-15 colon): 68.4%
growth (HT29 colon): 18.6%
growth (SNB-75 CNS): 90.5%
growth (SNB-19 CNS): 94.7%
growth (U251 CNS): 67.9%
growth (PC-3 prostate): 47.3%
growth (SK-MEL-5 melanoma): 81.7%
growth (UACC-62 melanoma): 88.1%
growth (SK-MEL-28 melanoma): 95.4%

Nc1c(C(=O)Nc2cccc(Br)c2)sc2nc3c(cc12)C(=O)CCC3
growth (HCT-15 colon): 33%
growth (HT29 colon): 8.17% (active)
growth (SNB-75 CNS): -4.52% (active)
growth (SNB-19 CNS): 32.7%
growth (U251 CNS): 37.7%
growth (PC-3 prostate): 14.3%
growth (SK-MEL-5 melanoma): 20.5%
growth (UACC-62 melanoma): 35.3%
growth (SK-MEL-28 melanoma): 48.3%

c1ccc(CN2C(c3ccccc3)=Nc3ccccc3C2c2c[nH]c3ccccc23)cc1 (centres undefined)
growth (HCT-15 colon): 35.6%
growth (HT29 colon): 15.1%
growth (SNB-75 CNS): 59.2%
growth (SNB-19 CNS): 49.1%
growth (U251 CNS): 35.7%
growth (PC-3 prostate): 29.8%
growth (SK-MEL-5 melanoma): 42.4%
growth (LOX IMVI melanoma): 15.4%

O=C1CN(c2ccccc2)C(=O)C1C(=O)Nc1ccc(Cl)c(Cl)c1 (centres undefined)
growth (HCT-15 colon): 27.9% [100 µM]
growth (HT29 colon): 3.98% [100 µM] (active)
growth (SNB-75 CNS): 6.38% [100 µM] (active)
growth (SNB-19 CNS): 3.37% [100 µM] (active)
growth (U251 CNS): -7.08% [100 µM] (active)
growth (PC-3 prostate): 27.1% [100 µM]
growth (SK-MEL-5 melanoma): -6.23% [100 µM] (active)
growth (UACC-62 melanoma): -3.41% [100 µM] (active)
growth (SK-MEL-28 melanoma): 33.4% [100 µM]
